In assay [1] the target is Sphingosine kinase 1 (Homo sapiens) (UniProt Q9NYA1). The settings on record: at 1 µM.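 Further: mean SPHK1 inhibition value reported from the GSK PKIS kinase panel screen.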
For assay [2], the target named is T1, Sphingosine kinase 2 (Homo sapiens) (UniProt Q9NRA0).
T1 sequence (whole entry): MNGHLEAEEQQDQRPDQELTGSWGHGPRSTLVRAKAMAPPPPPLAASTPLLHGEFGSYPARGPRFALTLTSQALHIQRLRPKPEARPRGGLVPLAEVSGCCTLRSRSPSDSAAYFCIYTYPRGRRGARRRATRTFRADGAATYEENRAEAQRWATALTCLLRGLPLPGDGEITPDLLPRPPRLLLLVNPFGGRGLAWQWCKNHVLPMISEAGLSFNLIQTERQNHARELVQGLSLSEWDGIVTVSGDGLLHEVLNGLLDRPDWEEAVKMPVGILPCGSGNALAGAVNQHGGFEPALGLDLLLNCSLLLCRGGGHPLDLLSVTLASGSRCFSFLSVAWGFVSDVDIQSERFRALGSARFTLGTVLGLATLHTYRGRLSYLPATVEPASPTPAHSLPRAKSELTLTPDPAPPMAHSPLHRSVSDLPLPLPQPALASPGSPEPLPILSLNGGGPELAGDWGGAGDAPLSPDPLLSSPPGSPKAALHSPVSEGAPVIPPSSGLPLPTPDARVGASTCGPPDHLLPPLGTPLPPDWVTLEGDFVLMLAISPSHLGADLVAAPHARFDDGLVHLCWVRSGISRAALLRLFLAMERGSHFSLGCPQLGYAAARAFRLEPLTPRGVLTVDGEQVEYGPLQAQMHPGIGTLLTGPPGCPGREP
The settings on record: at 0.1 µM.

The target in assay [3] is T1, Sphingosine kinase 2 (Homo sapiens). The settings on record: at 1 µM.
In assay [4] the target is Casein kinase II subunit alpha (Homo sapiens) (UniProt P68400). As to conditions: at 0.1 µM.
Assay [5] has the same target. As to conditions: at 1 µM.
For assay [6], the target named is T2, Inhibitor of nuclear factor kappa-B kinase subunit alpha (Homo sapiens) (UniProt O15111).
T2 sequence (whole entry): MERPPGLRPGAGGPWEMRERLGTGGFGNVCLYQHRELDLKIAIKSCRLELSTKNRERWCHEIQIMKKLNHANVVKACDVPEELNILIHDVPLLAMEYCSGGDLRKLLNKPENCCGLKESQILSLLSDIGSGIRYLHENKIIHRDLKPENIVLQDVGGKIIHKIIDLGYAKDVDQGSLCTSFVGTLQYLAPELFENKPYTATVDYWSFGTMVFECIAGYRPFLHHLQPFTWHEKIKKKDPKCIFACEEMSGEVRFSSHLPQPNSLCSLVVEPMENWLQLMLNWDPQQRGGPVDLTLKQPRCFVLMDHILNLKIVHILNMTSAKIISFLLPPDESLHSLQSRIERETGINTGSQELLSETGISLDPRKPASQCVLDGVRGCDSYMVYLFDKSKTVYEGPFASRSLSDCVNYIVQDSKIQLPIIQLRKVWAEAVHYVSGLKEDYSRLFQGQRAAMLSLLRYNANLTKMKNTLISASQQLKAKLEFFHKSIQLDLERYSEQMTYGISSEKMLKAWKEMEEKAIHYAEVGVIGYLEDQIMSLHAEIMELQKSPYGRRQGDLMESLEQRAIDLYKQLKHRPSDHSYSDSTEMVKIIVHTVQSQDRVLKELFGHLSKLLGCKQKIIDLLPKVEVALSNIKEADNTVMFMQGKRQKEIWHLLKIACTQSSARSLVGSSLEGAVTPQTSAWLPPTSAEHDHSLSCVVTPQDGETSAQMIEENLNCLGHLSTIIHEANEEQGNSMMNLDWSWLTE
As to conditions: at 0.1 µM.

Assay [7] has as its target T2, Inhibitor of nuclear factor kappa-B kinase subunit alpha (Homo sapiens). The settings on record: at 1 µM.
For assay [8], the target named is T3, Inhibitor of nuclear factor kappa-B kinase subunit beta (Homo sapiens) (UniProt O14920).
T3 sequence (whole entry): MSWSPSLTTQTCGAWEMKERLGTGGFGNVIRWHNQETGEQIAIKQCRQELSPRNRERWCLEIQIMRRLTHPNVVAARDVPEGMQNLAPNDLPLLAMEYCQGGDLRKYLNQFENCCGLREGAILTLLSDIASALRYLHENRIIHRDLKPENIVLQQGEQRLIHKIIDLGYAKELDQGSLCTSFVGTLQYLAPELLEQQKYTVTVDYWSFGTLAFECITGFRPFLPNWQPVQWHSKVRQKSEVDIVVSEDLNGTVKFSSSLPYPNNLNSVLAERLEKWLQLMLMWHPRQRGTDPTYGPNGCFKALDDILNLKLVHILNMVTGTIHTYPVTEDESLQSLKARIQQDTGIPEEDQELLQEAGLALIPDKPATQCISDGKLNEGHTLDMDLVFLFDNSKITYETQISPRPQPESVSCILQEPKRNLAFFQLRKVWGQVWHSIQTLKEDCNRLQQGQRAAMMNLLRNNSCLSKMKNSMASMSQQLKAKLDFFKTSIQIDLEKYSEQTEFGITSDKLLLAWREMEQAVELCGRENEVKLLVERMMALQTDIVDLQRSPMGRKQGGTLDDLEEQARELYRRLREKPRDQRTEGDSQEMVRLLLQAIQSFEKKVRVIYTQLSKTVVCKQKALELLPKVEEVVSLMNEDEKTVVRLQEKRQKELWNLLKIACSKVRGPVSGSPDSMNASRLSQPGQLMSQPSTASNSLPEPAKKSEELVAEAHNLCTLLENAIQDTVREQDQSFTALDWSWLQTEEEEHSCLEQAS
As to conditions: at 0.1 µM.

In assay [9] the target is T3, Inhibitor of nuclear factor kappa-B kinase subunit beta (Homo sapiens). As to conditions: at 1 µM.
Assay [10] concerns the target T4, Inhibitor of nuclear factor kappa-B kinase subunit epsilon (Homo sapiens) (UniProt Q14164).
T4 sequence (whole entry): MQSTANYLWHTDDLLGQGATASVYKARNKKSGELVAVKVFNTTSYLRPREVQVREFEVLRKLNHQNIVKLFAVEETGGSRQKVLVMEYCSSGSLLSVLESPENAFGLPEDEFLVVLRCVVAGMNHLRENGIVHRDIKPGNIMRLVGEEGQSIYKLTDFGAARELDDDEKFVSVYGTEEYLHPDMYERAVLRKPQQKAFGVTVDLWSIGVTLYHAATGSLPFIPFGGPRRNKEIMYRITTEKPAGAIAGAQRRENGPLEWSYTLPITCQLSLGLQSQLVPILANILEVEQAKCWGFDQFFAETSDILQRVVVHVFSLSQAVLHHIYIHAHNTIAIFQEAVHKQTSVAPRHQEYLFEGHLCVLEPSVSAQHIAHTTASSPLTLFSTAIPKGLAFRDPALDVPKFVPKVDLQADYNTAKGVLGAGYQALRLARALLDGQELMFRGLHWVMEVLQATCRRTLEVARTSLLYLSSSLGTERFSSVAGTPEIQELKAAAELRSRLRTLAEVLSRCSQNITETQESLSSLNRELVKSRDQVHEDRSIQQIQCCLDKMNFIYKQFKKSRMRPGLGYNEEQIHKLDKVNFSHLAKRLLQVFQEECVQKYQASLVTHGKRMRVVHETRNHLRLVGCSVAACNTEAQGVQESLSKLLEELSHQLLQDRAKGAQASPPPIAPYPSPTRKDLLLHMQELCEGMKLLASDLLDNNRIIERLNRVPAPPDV
The settings on record: at 0.1 µM.

Assay [11] addresses T4, Inhibitor of nuclear factor kappa-B kinase subunit epsilon (Homo sapiens). The settings on record: at 1 µM.
Assay [12] has as its target T5, Serine/threonine-protein kinase Nek1 (Homo sapiens) (UniProt Q96PY6).
T5 sequence (whole entry): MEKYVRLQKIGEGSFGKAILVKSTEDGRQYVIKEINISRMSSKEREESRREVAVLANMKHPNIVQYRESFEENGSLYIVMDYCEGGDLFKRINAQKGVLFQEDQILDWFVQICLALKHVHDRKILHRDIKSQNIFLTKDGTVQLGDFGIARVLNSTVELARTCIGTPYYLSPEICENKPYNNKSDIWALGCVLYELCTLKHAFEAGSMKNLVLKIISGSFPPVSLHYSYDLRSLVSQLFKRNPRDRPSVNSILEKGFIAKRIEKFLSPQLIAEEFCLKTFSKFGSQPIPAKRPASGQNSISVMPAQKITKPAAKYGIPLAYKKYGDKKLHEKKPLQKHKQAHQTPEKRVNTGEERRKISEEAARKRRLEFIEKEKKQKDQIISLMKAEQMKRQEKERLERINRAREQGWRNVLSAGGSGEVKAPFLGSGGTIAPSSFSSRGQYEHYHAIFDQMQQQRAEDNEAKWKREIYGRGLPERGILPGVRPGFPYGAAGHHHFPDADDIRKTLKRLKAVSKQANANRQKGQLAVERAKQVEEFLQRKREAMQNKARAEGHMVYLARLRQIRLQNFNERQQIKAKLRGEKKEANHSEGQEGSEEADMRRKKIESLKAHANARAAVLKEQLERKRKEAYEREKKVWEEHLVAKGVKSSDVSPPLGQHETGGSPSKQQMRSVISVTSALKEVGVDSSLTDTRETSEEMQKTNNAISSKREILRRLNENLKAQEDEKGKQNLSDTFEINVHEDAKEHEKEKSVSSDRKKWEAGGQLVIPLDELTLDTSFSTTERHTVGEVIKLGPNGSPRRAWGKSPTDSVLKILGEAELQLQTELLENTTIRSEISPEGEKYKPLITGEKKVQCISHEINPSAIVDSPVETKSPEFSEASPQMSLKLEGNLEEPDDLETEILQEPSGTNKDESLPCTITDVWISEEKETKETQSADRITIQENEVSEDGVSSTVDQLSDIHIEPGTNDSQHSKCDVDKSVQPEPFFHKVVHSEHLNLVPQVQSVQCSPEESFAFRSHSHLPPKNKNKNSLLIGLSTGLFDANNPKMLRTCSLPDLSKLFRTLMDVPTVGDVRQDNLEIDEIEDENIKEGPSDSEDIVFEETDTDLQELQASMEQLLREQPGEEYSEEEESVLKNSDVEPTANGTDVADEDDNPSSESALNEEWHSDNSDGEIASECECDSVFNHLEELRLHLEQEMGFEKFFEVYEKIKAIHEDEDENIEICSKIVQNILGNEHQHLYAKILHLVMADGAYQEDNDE
The settings on record: at 0.1 µM.

The target in assay [13] is T5, Serine/threonine-protein kinase Nek1 (Homo sapiens). As to conditions: at 1 µM.
The target of assay [14] is T6, Serine/threonine-protein kinase Nek2 (Homo sapiens) (UniProt P51955).
T6 sequence (whole entry): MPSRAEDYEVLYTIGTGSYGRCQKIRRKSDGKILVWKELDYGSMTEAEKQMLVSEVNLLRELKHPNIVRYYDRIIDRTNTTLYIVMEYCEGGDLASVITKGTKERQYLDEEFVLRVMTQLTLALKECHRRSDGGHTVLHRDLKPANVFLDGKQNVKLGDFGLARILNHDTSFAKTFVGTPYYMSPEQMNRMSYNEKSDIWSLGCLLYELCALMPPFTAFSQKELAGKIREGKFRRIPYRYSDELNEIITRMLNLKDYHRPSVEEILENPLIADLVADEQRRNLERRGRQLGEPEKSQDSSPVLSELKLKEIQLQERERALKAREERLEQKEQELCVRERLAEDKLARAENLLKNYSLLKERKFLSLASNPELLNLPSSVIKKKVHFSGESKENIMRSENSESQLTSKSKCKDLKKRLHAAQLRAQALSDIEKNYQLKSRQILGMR
The settings on record: at 0.1 µM.

Assay [15] concerns the target T6, Serine/threonine-protein kinase Nek2 (Homo sapiens). The settings on record: at 1 µM.
In assay [16] the target is Serine/threonine-protein kinase Nek6 (Homo sapiens) (UniProt Q9HC98). As to conditions: at 0.1 µM.
Assay [17] shares this target. As to conditions: at 1 µM.
Assay [18] addresses Serine/threonine-protein kinase Nek7 (Homo sapiens) (UniProt Q8TDX7). The settings on record: at 0.1 µM.
Assay [19] has the same target. The settings on record: at 1 µM.
Assay [20] has as its target T7, Serine/threonine-protein kinase Nek9 (Homo sapiens) (UniProt Q8TD19).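 Further: reported value is the mean percent inhibition of NEK9.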
T7 sequence (whole entry): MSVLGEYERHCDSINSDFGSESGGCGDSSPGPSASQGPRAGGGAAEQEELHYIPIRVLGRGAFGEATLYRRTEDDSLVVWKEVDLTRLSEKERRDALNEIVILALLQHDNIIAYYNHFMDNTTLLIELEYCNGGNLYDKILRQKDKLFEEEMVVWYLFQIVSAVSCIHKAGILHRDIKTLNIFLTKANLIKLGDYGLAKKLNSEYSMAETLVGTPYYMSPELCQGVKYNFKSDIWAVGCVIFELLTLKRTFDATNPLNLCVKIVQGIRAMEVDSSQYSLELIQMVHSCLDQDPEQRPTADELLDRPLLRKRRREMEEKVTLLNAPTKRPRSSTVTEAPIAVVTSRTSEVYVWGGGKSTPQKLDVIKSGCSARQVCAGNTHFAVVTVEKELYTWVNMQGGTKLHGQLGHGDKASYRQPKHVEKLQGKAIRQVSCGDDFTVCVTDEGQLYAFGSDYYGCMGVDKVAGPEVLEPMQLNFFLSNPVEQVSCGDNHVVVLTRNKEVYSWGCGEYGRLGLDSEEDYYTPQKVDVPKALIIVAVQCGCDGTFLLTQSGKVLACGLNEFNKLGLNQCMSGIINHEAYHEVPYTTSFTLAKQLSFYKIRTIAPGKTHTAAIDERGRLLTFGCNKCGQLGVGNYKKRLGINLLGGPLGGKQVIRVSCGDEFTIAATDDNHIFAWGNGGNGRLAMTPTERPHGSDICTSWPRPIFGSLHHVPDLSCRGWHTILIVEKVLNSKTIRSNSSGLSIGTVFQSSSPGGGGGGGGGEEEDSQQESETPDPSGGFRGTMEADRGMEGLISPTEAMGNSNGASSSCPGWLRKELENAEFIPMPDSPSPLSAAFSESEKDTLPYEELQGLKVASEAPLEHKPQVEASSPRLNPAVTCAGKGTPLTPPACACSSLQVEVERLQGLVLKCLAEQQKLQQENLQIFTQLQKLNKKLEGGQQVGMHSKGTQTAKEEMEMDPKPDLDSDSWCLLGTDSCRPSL
As to conditions: at 0.1 µM.

Chain of Serine/threonine-protein kinase Nek7 (Homo sapiens) (Q8TDX7 whole entry, looked up): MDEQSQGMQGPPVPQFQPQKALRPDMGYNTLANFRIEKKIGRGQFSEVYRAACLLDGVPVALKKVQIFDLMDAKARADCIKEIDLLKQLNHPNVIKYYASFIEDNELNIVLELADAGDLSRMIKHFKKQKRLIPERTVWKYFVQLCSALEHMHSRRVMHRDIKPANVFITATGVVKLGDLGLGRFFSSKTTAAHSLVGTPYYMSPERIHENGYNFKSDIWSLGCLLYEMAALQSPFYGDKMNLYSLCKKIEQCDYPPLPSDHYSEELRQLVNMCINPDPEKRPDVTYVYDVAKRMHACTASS
Chain of Casein kinase II subunit alpha (Homo sapiens) (P68400 whole entry, looked up): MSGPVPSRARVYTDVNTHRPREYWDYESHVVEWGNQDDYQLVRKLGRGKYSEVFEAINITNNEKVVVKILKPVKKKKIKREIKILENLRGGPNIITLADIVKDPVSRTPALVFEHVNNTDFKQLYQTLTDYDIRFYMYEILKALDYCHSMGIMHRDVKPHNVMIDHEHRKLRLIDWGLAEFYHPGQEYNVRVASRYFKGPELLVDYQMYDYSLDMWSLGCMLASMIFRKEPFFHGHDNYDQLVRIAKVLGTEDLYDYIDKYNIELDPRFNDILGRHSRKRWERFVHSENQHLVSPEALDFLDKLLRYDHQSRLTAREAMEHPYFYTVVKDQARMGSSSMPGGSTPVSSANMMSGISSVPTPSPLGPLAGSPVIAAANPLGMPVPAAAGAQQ
Chain of Serine/threonine-protein kinase Nek6 (Homo sapiens) (Q9HC98 whole entry): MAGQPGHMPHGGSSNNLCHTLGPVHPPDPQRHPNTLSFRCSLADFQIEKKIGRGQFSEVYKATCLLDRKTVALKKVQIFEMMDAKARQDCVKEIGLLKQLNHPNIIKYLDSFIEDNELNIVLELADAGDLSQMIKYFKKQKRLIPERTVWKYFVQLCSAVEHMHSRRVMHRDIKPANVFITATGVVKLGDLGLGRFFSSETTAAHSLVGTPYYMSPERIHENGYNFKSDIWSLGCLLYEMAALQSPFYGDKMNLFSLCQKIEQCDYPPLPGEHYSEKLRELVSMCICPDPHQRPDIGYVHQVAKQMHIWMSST
Chain of Sphingosine kinase 1 (Homo sapiens) (Q9NYA1 whole entry): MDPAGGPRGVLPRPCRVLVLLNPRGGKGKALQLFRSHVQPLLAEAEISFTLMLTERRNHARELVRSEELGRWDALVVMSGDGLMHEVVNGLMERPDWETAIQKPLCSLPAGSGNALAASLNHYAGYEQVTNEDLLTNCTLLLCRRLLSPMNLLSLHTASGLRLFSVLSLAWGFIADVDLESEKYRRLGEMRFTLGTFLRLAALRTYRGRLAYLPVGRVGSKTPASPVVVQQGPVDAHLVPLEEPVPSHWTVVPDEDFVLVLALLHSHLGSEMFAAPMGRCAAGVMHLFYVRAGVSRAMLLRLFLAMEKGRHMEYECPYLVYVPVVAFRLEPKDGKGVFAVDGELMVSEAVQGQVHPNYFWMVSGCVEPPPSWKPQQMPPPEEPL

Consider `COC(=O)Nc1nc2ccc(Oc3ccc(NC(=O)Nc4cc(C(F)(F)F)ccc4F)cc3)cc2s1`, for which the inhibition is -3.33% in assay [1]; 0.51% in assay [2]; -0.44% in assay [3]; -0.3% in [4]; 1.75% in assay [5]; 4.91% in assay [6]. The inhibition in [7] is -0.96%; in assay [8], 3.58%; in assay [9], -1.14%; in [10] it was -0.11%; in assay [11] it was -1.19%; in [12], 1.14%. The inhibition in [13] is 1.38%; in [14], -0.09%; in assay [15], 0.69%; in assay [16], -1.08%; in assay [17], -4.58%; in assay [18], 1.35%. In addition, the inhibition in assay [19] was 0.53%; in [20], -1.57%.

For the origin of these results see ChEMBL document CHEMBL1961873, “Compounds: GSK PKIS; Assays: Nanosyn kinase panel” (2012).
